Screens as filed in PubChem BioAssay.
AMA1-RON2 inh – qHTS for Inhibitors of AMA1-RON; Towards Development of Antimalarial Drug Lead: Primary Screen. Potency, µM (top dose mostly 58.2 µM), inactives show top-dose activity change, negative = inhibition, actives largely listed as inhibitors. Plasmodium falciparum AMA1 (3D7) - RON2 peptide interaction. AlphaScreen AMA1-biotinylated RON2 peptide binding. hit rate 0.2% among 360,000;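 also: 0% = vehicle wells and -100% = peptide control; nearly all actives have a fitted effect of over 45% in size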
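AMA1 (3D7) with his tag at 25 nM final met compounds first, then biotinylated RON2 peptide at 25 nM; detection used donor plus acceptor beads, 10 µg/mL apiece, read by AlphaScreen after 30 min at room temperature.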
Pf growth 96h – Primary qHTS for delayed death inhibitors of the malarial parasite plastid, 96 hour incubation; P. falciparum luciferase reporter growth, 96 h; Potency, µM (doses to about 28.7 µM), for the others: at the top dose activity change, negative = inhibition, usual class: inhibitors; hit rate 6.9% among 320,000; AID 504834, 2011
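Two-generation exposure (96 h) targets delayed-death phenotype. Reporter parasites carrying integrated firefly luciferase, in red cells at 2% hematocrit and 0.05% parasitemia final, kept at 37 C, 5% CO2; luminescence loss indicates inhibition.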
AmpC no deterg – qHTS Inhibitors of AmpC Beta-Lactamase (assay without detergent). AmpC nitrocefin hydrolysis, absorbance 480 nm, 0.0001% Triton. Potency, µM (highest dose often 57.1 µM), without a hit: at the highest dose activity change, negative = inhibition, most hits filed as inhibitors. P00811. hit rate 0.52% among 330,000;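 also: plate controls were no compound for no effect and no enzyme for full effect; nearly all actives have a fitted effect of over 20% in size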
Target sequence (P00811 whole entry, looked up): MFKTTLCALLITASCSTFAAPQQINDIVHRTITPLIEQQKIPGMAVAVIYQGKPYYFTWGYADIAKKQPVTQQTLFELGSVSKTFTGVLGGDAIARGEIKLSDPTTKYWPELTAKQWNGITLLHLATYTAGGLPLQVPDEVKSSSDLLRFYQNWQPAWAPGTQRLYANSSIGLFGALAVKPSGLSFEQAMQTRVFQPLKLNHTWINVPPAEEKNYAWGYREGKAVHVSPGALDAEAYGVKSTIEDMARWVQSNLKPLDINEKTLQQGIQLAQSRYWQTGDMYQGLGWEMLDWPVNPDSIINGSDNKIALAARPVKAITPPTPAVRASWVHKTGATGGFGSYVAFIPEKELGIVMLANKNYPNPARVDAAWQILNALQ
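AmpC (5.3 nM in the dispensed reagent) in 20 mM phosphate pH 7.0 with 0.01% (detergent screen) or 0.0001% Triton X-100 was preincubated with compounds for 15 min at room temperature. Nitrocefin was then added from an 800 uM solution, and hydrolysis was followed at 480 nm.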
HCV inh – qHTS Assay for Inhibitors of Hepatitis C Virus (HCV) | Huh7.5.1 HCVcc-Cre infection, luciferase reporter, 44 h | Potency, µM (top dose mostly 41.8 µM), for the others: at the highest dose activity change, negative = inhibition, most hits filed as inhibitors | hit rate 3.4% among 340,000 | AID 651820, 2012
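Cells seeded at 1,000/well and cultured 4 h, then compounds added followed by HCVcc-Cre virus (~0.5 moi). After 44 h further culture, luciferase substrate was added, plates held 15 min at room temperature, and luminescence read for 15 sec.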
AmpC detergent – qHTS Inhibitors of AmpC Beta-Lactamase (assay with detergent). AmpC hydrolysis of nitrocefin, absorbance 480 nm, 0.01% Triton. Potency, µM (highest dose often 114 µM), for the others: top-dose activity change, negative = inhibition, actives largely listed as inhibitors. hit rate 0.041% among 370,000;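 also: 0% = no-compound wells and -100% = no-enzyme wells; nearly all actives have a fitted effect of over 25% in size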
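20 mM phosphate pH 7.0 + 0.01% (detergent screen) or 0.0001% Triton X-100; 5.3 nM AmpC reagent; cpd preinc 15 min RT; nitrocefin (800 uM stock) to start; A480 q20 s × 4 min; Activity was normalised to no-enzyme and no-compound control wells.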
Pf growth 48h – Primary qHTS for delayed death inhibitors of the malarial parasite plastid, 48 hour incubation; P. falciparum luciferase growth in erythrocytes, 48 h; Potency, µM (titrated, usually from 28.7 µM), inactives show top-dose activity change, negative = inhibition, actives largely listed as inhibitors; hit rate 5.9% among 310,000; AID 504832, 2011
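Here the parasites carry a stable luciferase gene and grow inside erythrocytes in Albumax-based RPMI medium with compound for one erythrocytic cycle. Activity is scored as loss of luminescent signal.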
* hit, by the source's call; u = inconclusive; x = no result given; [ ] = remark or other dose. In the library only some 11% were active in any assay of this set; here they are far more common. Calls follow the shape of the dose curve; as a rule, active = well fitted curve in the direction sought with a large enough effect; inconclusive = small, poorly fitted or top-dose-only effect, or another doubt; inactive = no such curve, though single readings can be large; an effect the other way counts as inactive or inconclusive. Unless noted, % is scaled to controls: 0 for no effect and ±100 for the full control effect; potency is read from the fitted curve at half-maximal effect.

SMILES	AMA1-RON2 inh	Pf growth 96h	AmpC no deterg	HCV inh	AmpC detergent	Pf growth 48h
CCOc1cc(NC(=O)CCl)c(OCC)cc1NC(=O)CCl	-11%	u	-25%	u	4%	59%
CCn1c(=NC(=O)c2ccc(S(=O)(=O)N3CCCC3)cc2)sc2cc(Br)ccc21	x	x	x	x	-5%	x
CSc1ccc2c(c1)C(N1CCN(C)CC1)Cc1ccccc1S2 (stereo unspecified)	u	u	210%	u	-9%	u
O=C(COc1ccc([N+](=O)[O-])cc1)Nc1nc2c(s1)CCCC2	x	x	x	x	0%	x
Cc1ccc(S(=O)(=O)N2CCN(C(=O)CC(C)n3nc(C)c(Cl)c3C)CC2)cc1C (stereo unspecified)	-1%	12µM*	164%	-10%	3%	u
CN1[C@@H]2CC[C@H]1CC(OC(c1ccccc1)c1ccccc1)C2 (stereo partly specified)	x	4.8µM*	x	x	x	17µM*
CCOC(=O)c1cccc(NC(=O)Cn2c(=O)c3cccn3c3ccccc32)c1	x	x	x	x	-2%	x
COc1ccc(N2CCN(S(=O)(=O)CCNC(=O)c3c(F)cccc3Cl)CC2)cc1	x	x	x	x	20%	x
Cc1ccc(-c2cn3nc(N4CCCC(C(=O)NCc5ccccc5F)C4)sc3n2)cc1 (stereo unspecified)	x	x	x	x	-2%	x
O=C(NCCCN1CCOCC1)c1ccc(Cl)c([N+](=O)[O-])c1	-15%	x	x	0%	x	x
CCOc1ccccc1C(=O)NCc1ccc2c(c1)CCN2C(=O)c1ccccc1	x	x	x	x	9%	x
COc1ccc(CNC(=O)c2cccn2-c2nnc(N3CCCCC3)s2)c(OC)c1	x	x	x	x	1%	x
Cc1cccc(N2CCN(c3cccc(C)c3)C2c2cccnc2)c1	u	-24%	-6%	u	u	1.9µM*
O=C(NCCc1ccccc1)C1CC(=O)N(C2CCCCC2)C1 (stereo unspecified)	-21%	5.9µM*	-6%	11%	7%	11%
CC(C)(C)c1csc(SCC(=O)Nc2ccc(Cl)cn2)n1	3%	u	-20%	u	6%	12µM*
O=C(Nc1ccc(-c2cn3ccsc3n2)cc1)C1CC1	0%	9.3µM*	-15%	-21%	u	-3%
Cc1cccc(NC(=O)c2cn(-c3ccccc3)nc2-c2ccccc2)c1C	x	x	x	x	-6%	x
COC(=O)c1cc2occc2n1Cc1nc(-c2ccccc2Cl)oc1C	-4%	12µM*	-21%	1%[8.37 µM]	-7%	-19%
C=CCn1c(SCC(=O)Nc2cc(C)ccc2OC)nnc1-c1ccco1	-16%	-24%	3%	u	u	-24%
Oc1cccc(/C=N/Nc2cccc3cccnc23)c1	-11%	224%	-42%	u	9%	-22%
Nc1nnc(SCC(=O)Nc2sc3c(c2C(=O)c2ccccc2)CCCC3)s1	21%	u	-35%	u	-8%	-18%
CCN1CCN(C(=O)c2sc3nc(C)nc(N4CCC(C)CC4)c3c2C)CC1	4%	u	184%	-20%	0%	13µM*
Cc1c(C(=O)Nc2ccncc2)sc2nc(-c3ccccc3)cn12	15%	u	16%	3.5µM*	u	4.1µM*
Cc1cccc(N2CCN(S(=O)(=O)c3ccc(-c4cc(C(F)(F)F)on4)s3)CC2)c1C	x	x	x	x	4%	x
CCN(c1ccccc1)S(=O)(=O)c1cc(NC(=O)CSc2n[nH]c(=O)[nH]c2=O)ccc1Cl	1%	u	20µM*	8%	-9%	-10%
SMILES	AMA1-RON2 inh	Pf growth 96h	AmpC no deterg	HCV inh	AmpC detergent	Pf growth 48h
Cc1ccccc1N1CC(C(=O)Nc2nnc(SCCN3CCOCC3)s2)CC1=O (stereo unspecified)	7%	4.1µM*	76%	1%	4%	u
Cc1ccc(NC(=O)c2ccc(S(=O)(=O)N3CCCC3)cc2)cc1	5%	x	x	13%	x	x
CCC(=O)Nc1cc(C(=O)N2CCC3(CC2)OCCO3)ccc1S(=O)(=O)c1ccc(C)cc1	41%	3.7µM*	34%	-5%	-1%	19%
COc1ccccc1CCN1C(=S)NC(C)(C)CC1(C)O (stereo unspecified)	-8%	9.3µM*	-21%	u	6%	u
COc1ccc(-c2[nH]nc3nc(-c4cc(Br)ccc4OC)cc(C(=O)O)c23)cc1	x	x	x	x	13%	x
CN(c1ccccc1)S(=O)(=O)c1ccc(Cl)c(C(=O)Nc2ccccc2N2CCOCC2)c1	-7%	u	-9%	11µM*	-13%	u
COc1ccc(-n2c(=O)c3c4c(sc3n(Cc3ccccc3)c2=O)CN(C(C)=O)CC4)cc1OC	x	x	x	x	-1%	x
CC(C)C(c1nnnn1C1CCCC1)N1CCCCC1 (stereo unspecified)	-22%	15µM*	13%	24%	-6%	x
CCOc1ccc(C2C(=O)N(C3CCCCCC3)CC(=O)N2Cc2ccc(C)cc2)cc1OC (stereo unspecified)	x	x	x	x	7%	x
O=C(Nc1cc(C(F)(F)F)ccc1N1CCCCC1)c1ccco1	13%	37%	-20%	u	-11%	12%
Cc1cccc(NC(=O)CSc2nnc(CNC(=O)c3ccc(S(=O)(=O)N(C)C)cc3)n2-c2cccc(C)c2)c1	0%	7.4µM*	136%	u	-4%	u
CC1CCCN(CCCNC(=O)c2cc3c(s2)-c2ccccc2OC3)C1 (stereo unspecified)	6%	13%	39%	11µM*	-8%	u
O=C1NC(=O)C2(Cc3ccccc3N3CCCC32)C(=O)N1c1cccc(Cl)c1 (stereo unspecified)	-2%	2.3µM*	-19%	-27%	-13%	-17%
CCOC(=O)C1CCCN(c2c(NCCN3CCCCC3C)c(=O)c2=O)C1 (stereo unspecified)	-2%	4.7µM*	3.5µM*	17%	u	-4%
Cc1ccccc1-c1nc(CNC(=O)Nc2ccccc2)c(C)o1	x	x	x	x	-12%	x
CCC1(c2ccccc2)CCC(=O)NC1=O (stereo unspecified)	x	u	x	x	x	19µM*
COc1ccc(N2CCN(C(=O)CSc3ccc([N+](=O)[O-])cc3)CC2)cc1	u	-5%	-8%[11.4 µM]	u	-12%	-10%
CC1CN(S(=O)(=O)c2cccc(C(=O)Nc3ccccc3N3CCCC3)c2)CC(C)O1 (stereo unspecified)	-17%	u	48%	32µM*	-12%	u
O=[N+]([O-])c1ccc(N2CCCC2)nc1	-2%	39%	-18%	0%	-14%	42%
CCc1ccc(NC(=O)c2ccc3c(=O)n4c(nc3c2)CCCCC4)cc1	-20%	-21%	55%	10µM*	8%	u
